From PubChem BioAssay come the findings set out here.

For orientation: viability means a read-out of living cells in per cent, often relative to untreated cells.

A number with no mark means an inactive call. Activity calls are given as the source filed them.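 The calls were made as follows: active = normalized viability below 100% at a tested concentration; inactive = the rest.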

One assay is described as follows: ovarian cancer cell viability with rucaparib, profiling panel, oncology-focused library, rucaparib conditional (AID 1508598). As to conditions: patient-derived ovarian cancer cells, CellTiter-Glo viability, 144 h; at 0.00122 µM; OCI-P5x cells; without rucaparib; active compounds read low.
In the case of `CNC(=O)c1cc(Oc2ccc(NC(=O)Nc3ccc(Cl)c(C(F)(F)F)c3)c(F)c2)ccn1`, the viability is 106%.
The same measure, in the same setting: for `O=C(CCCCCCC(=O)Nc1ccc([C@H]2O[C@@H](CSc3nc(-c4ccccc4)c(-c4ccccc4)o3)C[C@@H](c3ccc(CO)cc3)O2)cc1)NO` the value was 114%.
For the compound `CNC(=O)c1cc(COc2nnc(Nc3ccc(Cl)cc3)c3ccoc23)ccn1`, the viability was 109%.
Regarding `CS(=O)(=O)N1CCc2c(-c3cnc(N)nc3)nc(N3CCOCC3)nc21`, the viability was 111%.
On to `Nc1ccn([C@@H]2O[C@H](CO)[C@@H](O)C2(F)F)c(=O)n1`, for which the viability was 27% (active).

Still in this assay, the particulars now being: patient-derived ovarian cancer cells, CellTiter-Glo viability, 144 h; at 0.00488 µM; OCI-C5x cells; with rucaparib 10 µM; active compounds read low; 100% = cells with rucaparib alone.
On to `CNC(=O)c1cc(Oc2ccc(NC(=O)Nc3ccc(Cl)c(C(F)(F)F)c3)c(F)c2)ccn1`, for which the viability was 109%.
As for `O=C(CCCCCCC(=O)Nc1ccc([C@H]2O[C@@H](CSc3nc(-c4ccccc4)c(-c4ccccc4)o3)C[C@@H](c3ccc(CO)cc3)O2)cc1)NO`, the viability is 115%.
With `CNC(=O)c1cc(COc2nnc(Nc3ccc(Cl)cc3)c3ccoc23)ccn1`, the viability is 108%.
Same read-out and setting: for `CS(=O)(=O)N1CCc2c(-c3cnc(N)nc3)nc(N3CCOCC3)nc21` the value was 96.5% (active); for `Nc1ccn([C@@H]2O[C@H](CO)[C@@H](O)C2(F)F)c(=O)n1`, 81% (active).

Staying with this assay, now noted: patient-derived ovarian cancer cells, CellTiter-Glo viability, 144 h; at 0.00488 µM; OCI-C5x cells; without rucaparib; active compounds read low.
For the compound `CNC(=O)c1cc(Oc2ccc(NC(=O)Nc3ccc(Cl)c(C(F)(F)F)c3)c(F)c2)ccn1`, the viability is 98.5% (active).
For `O=C(CCCCCCC(=O)Nc1ccc([C@H]2O[C@@H](CSc3nc(-c4ccccc4)c(-c4ccccc4)o3)C[C@@H](c3ccc(CO)cc3)O2)cc1)NO`, the viability is 132%.
With `CNC(=O)c1cc(COc2nnc(Nc3ccc(Cl)cc3)c3ccoc23)ccn1`, the viability is 113%.
For the compound `CS(=O)(=O)N1CCc2c(-c3cnc(N)nc3)nc(N3CCOCC3)nc21`, the viability is 111%.
Regarding `Nc1ccn([C@@H]2O[C@H](CO)[C@@H](O)C2(F)F)c(=O)n1`, the viability is 80% (active).

Still in this assay, the particulars now being: patient-derived ovarian cancer cells, CellTiter-Glo viability, 144 h; at 0.00488 µM; OCI-P5x cells; with rucaparib 20 µM; active compounds read low; 100% = cells with rucaparib alone.
Regarding `CNC(=O)c1cc(Oc2ccc(NC(=O)Nc3ccc(Cl)c(C(F)(F)F)c3)c(F)c2)ccn1`, the viability is 114%.
The same measure, in the same setting: for `O=C(CCCCCCC(=O)Nc1ccc([C@H]2O[C@@H](CSc3nc(-c4ccccc4)c(-c4ccccc4)o3)C[C@@H](c3ccc(CO)cc3)O2)cc1)NO` the value was 90% (active); for `CNC(=O)c1cc(COc2nnc(Nc3ccc(Cl)cc3)c3ccoc23)ccn1`, 102%.
Same read-out and setting: under `CS(=O)(=O)N1CCc2c(-c3cnc(N)nc3)nc(N3CCOCC3)nc21` stands 113%; under `Nc1ccn([C@@H]2O[C@H](CO)[C@@H](O)C2(F)F)c(=O)n1`, 57.2% (active).
